Screening data: PubChem, National Center for Advancing Translational Sciences (NCATS)
Tb PFK inh: inhibitors of T. brucei phosphofructokinase; Potency, µM (doses to about 57.5 µM), inactives show top-dose activity, negative = inhibition, actives largely listed as inhibitors; T. brucei PFK, ADP-Glo luminescence; O15648; hit rate 0.17% among 330,000;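 also: potency is read from the fitted curve at half-maximal effect; 0% = uninhibited 1x PFK enzyme wells and -100% = no-enzyme wells; nearly all actives have a fitted effect of over 60% in size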
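ADP-Glo luminescence quantified ADP after 45 min at room temperature, with 1.25 nM T. brucei PFK, 0.1 mM ATP and 0.5 mM fructose-6-phosphate in pH 8.0 TEA buffer. qHTS titrations up to 57 µM; curves classified by quality.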
PI4K2A inh: blocks human PI4K2A kinase activity; activity change, negative = inhibition, % at 76.9 µM; hit rate 0.13% among 420,000; purified PI4K2A, ADP-Glo luminescence, 1 h; active compounds read low; Q9BTU6; in the data active = activity change below about -50%; inconclusive = mostly about -30% to -49%;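 also: -100% = wells without enzyme as full effect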
Target sequence (Q9BTU6 whole entry, looked up): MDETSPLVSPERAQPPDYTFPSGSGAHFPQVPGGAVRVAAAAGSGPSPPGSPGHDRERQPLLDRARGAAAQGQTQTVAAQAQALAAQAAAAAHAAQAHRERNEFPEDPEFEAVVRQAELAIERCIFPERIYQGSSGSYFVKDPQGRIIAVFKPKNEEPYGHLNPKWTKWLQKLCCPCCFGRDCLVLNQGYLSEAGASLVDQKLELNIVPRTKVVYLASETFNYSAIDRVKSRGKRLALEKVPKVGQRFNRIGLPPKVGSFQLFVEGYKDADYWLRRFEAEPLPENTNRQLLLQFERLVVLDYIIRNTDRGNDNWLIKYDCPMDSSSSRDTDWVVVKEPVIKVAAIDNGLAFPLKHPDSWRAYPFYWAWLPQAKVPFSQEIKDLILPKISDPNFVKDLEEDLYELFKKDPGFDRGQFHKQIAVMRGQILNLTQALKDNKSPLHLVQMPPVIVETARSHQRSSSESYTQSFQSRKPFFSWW
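In this quantitative HTS, ADP production by PI4K2A was quantified luminescently after 1 h at ambient temperature; 100 microM adenosine served as plate-quality control.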
FEN1 inh-1: inhibitors of human flap endonuclease 1; Recombinant FEN1 flap cleavage, fluorescence, 15 min; hit rate 0.35% among 390,000; Potency, µM (highest dose often 114 µM), without a hit: at the top dose activity change, negative = inhibition, usual class: inhibitors; AID 588795; also: potency is read from the fitted curve at half-maximal effect; % is scaled to controls: 0 for no effect and ±100 for the full control effect; nearly all actives have a fitted effect of over 65% in size
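Compounds are tested as a concentration series against 10 nM FEN1; after a 15 min room-temperature preincubation, 50 nM substrate starts cleavage, with plate reads at 0 and 15 min. Normalized responses are fitted by a Hill equation.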
Tb PGK inh: inhibitors of T. brucei phosphoglycerate kinase | PGK/GAPDH coupled, Kinase-Glo luminescence, 60 min | Potency, µM (series often up to 57.5 µM), inactives show at the highest dose activity change, negative = inhibition, actives largely listed as inhibitors | hit rate 0.043% among 380,000; also: potency is read from the fitted curve at half-maximal effect; % is scaled to controls: 0 for no effect and ±100 for the full control effect; nearly all actives have a fitted effect of over 60% in size
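Recombinant glycosomal PGK reaction used 1,3-bisphosphoglycerate generated in-well by GAPDH (100nM final) in 100mM TEA pH 7.6, 5mM MgCl2, 0.01% Tween-20. After 60 minutes at room temperature, ATP was read by Kinase-Glo Plus luminescence end-point.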
APEX1 inh: blocks human APE1 abasic DNA cleavage | recombinant APE1, TAMRA/BHQ-2 abasic DNA cleavage fluorescence | hit rate 0.35% among 350,000 | P27695 | Potency, µM (highest dose often 65.8 µM), without a hit: at the highest dose activity change, negative = inhibition, usual class: inhibitors;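 also: potency is read from the fitted curve at half-maximal effect; plate controls were vehicle for no effect and reference inhibitor for full effect; nearly all actives have a fitted effect of over 55% in size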
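Readout is kinetic fluorescence (ex 525, em 598 nm) from cleavage of 50 nM TAMRA/BHQ-2 THF abasic duplex by 0.75 nM APE1, compound added 15 min beforehand at RT.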
TDP1 inh: TDP1 (human) enzyme inhibition. Potency, µM (titrated, usually from 130 µM), without a hit: at the highest dose activity change, negative = inhibition, actives largely listed as inhibitors. Q9NUW8. recombinant TDP1, AlphaScreen DNA substrate cleavage. hit rate 0.28% among 350,000; also: potency is read from the fitted curve at half-maximal effect; % is scaled to controls: 0 for no effect and ±100 for the full control effect; nearly all actives have a fitted effect of over 40% in size
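Enzyme-compound mixtures sat 15 min at room temperature, followed by a 5 min reaction with 15 nM final substrate and 10 min with AlphaScreen beads. Recombinant human Tdp1 was used at 1 nM final.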
FEN1 inh-2: FEN1 inhibition, cherry-pick retest | shares compounds with FEN1 inh-1 | FEN1 flap cleavage, TAMRA/BHQ2 fluorogenic DNA substrate | Potency, µM, actives largely listed as inhibitors | hit rate 79% among 880 | AID 720498; also: potency is read from the fitted curve at half-maximal effect; nearly all actives have a fitted effect of over 60% in size
The depositor's hits bear a star; i = inactive; ? = inconclusive; nt = not tested or not shown; [ ] = another dose, or the depositor's remark. A selection: hits, their analogues and other compounds. The true share with any hit is near 0.8%. Unless noted, calls follow the shape of the dose curve; as a rule, active = well fitted curve in the direction sought with a large enough effect; inconclusive = small, poorly fitted or top-dose-only effect, or another doubt; inactive = no such curve, though single readings can be large; an effect the other way counts as inactive or inconclusive.

SMILES	Tb PFK inh	PI4K2A inh	FEN1 inh-1	Tb PGK inh	APEX1 inh	TDP1 inh	FEN1 inh-2
CN1CCc2c(sc(/N=C/c3c[nH]c4ccccc34)c2C#N)C1	3%	-1	?	-1%	-6%	nt	?
CN(C)c1ccc2nc3ccc(=O)cc-3sc2c1	nt	-26	nt	?	nt	nt	43*
CCOc1cc(N2CCOCC2)c(OCC)cc1NC(=O)COC(=O)c1ccc([N+](=O)[O-])o1	3%	-3	28µM*	-12%	-24%	-7%	8.5*
CCOc1ccc(NC(=O)Cn2cc(C(=O)c3ccccc3)c(=O)c3cc(OC)ccc32)cc1	nt	1	0%	-6%	nt	6%	nt
Cc1c(Cl)cnc(NC(=O)COC(=O)c2ccc([N+](=O)[O-])s2)c1Cl	-11%	-7	?	-8%	?	-13%	8.5*
Cc1ccc(C#N)c(SCCN2CCCCC2)n1	6%	-3	-2%	i	3%	nt	nt
Cc1ccccc1N1CCN(CCc2nnc3n2CCCC3)CC1	nt	-1	nt	nt	nt	nt	nt
Cc1ccc2c(c1)c(/C=C/c1cc[n+](C)cc1)c(C)n2C	1%	-1	?	i	-19%	nt	34*
O=C1C=CC(=O)c2c(O)c(N3CCN(CCO)CC3)c(Cl)c(O)c21	nt	-57*	?	?	nt	nt	76*
COC(=O)c1cccc(-c2ccc(C(c3c(C)[nH][nH]c3=O)c3c(C)[nH][nH]c3=O)o2)c1	-16%	?	-24%	-2%	?	9%	nt
NS(=O)(=O)c1ccc(CCNC(=O)COC(=O)c2ccc([N+](=O)[O-])o2)cc1	-4%	-11	?	-5%	-42%	-11%	11*
O=C(COC(=O)c1ccc([N+](=O)[O-])s1)Nc1ccccc1	-1%	-3	-18%	-4%	?	7%	21*
Cc1ccc(NS(=O)(=O)c2cc3c(cc2-c2cn[nH]c2)NC(=O)CO3)cc1C	nt	nt	nt	nt	nt	-1%	nt
C/C(=N\OC(=O)c1ccc(C)cc1)c1sc(C)nc1C	1%	5	-2%	-10%	3%	2%	nt
O=c1[nH]c(=S)[nH]c2c1C(c1ccc(Br)cc1)c1c([nH]c(=S)[nH]c1=O)O2	?	-56*	18µM*	?	11%	nt	2.1*
COc1ccc(/C=N/Nc2cc(C)nc(-n3nc(C)cc3C)n2)c(OC)c1	-6%	3	-23%	-1%	-1%	11%	nt
Cc1cc2c(s1)c1cnn(Cc3cc(C(F)(F)F)cc(Cl)c3F)c(=O)c1n2C	nt	nt	nt	nt	nt	-6%	nt
CCN(CC)CCCC(C)Nc1cc(/C=C/c2ccccc2Cl)nc2cc(Cl)ccc12 (configuration not stated)	nt	nt	-26%	nt	nt	0%	nt
N#Cc1c(-c2ccc(F)c(Br)c2)no[n+]1[O-]	nt	nt	nt	nt	5%	nt	nt
O=C(O)c1ccc(-c2ccc(/C=c3/sc4nc5ccccc5n4c3=O)o2)cc1Cl	-19%	-3	13µM*	10µM*	9.5µM*	nt	?
O=C(COC(=O)c1ccc([N+](=O)[O-])o1)NCc1ccccc1	0%	-9	?	-8%	-11%	-10%	13*
Cc1cc(CNC(=O)CC2C(=O)NCCN2Cc2ccccc2C(F)(F)F)on1 (configuration not stated)	-5%	-2	-8%	5%	2%	0%	nt
CCC(=O)Nc1ccc2ccccc2c1	0%	-6	7%	-10%	4%	-2%	nt
CCC(Sc1nc2ccsc2c(=O)n1Cc1ccc(C(=O)O)cc1)C(=O)Nc1ccc(C)c(Cl)c1 (configuration not stated)	-5%	3	?	-18%	-5%	-13%	?
O=C1CCc2cc(S(=O)(=O)Nc3ccc4ccccc4c3)ccc2N1	nt	nt	nt	nt	nt	2%	nt
SMILES	Tb PFK inh	PI4K2A inh	FEN1 inh-1	Tb PGK inh	APEX1 inh	TDP1 inh	FEN1 inh-2
OC[C@]1(O)OC[C@@H](O)[C@H](O)[C@@H]1O	nt	1	nt	nt	nt	nt	nt
CCC(=O)Nc1c(C#N)c2nc3ccccc3nc2n1-c1ccc(C)cc1	nt	-8	-10%	-9%	nt	nt	nt
Cc1c(N)cccc1C(F)(F)F	nt	2	nt	nt	nt	nt	nt
COc1ccc(/C=N/Nc2cc(C)nc3ccc(Br)cc23)cc1	5%	5	?	2%	-44%	nt	?
COc1cccc(Cn2cnc3c(cnn3C(C)(C)C)c2=O)c1	nt	nt	1%	nt	-6%	nt	nt
O=C(OCc1nnc(-c2ccccc2)o1)c1ccc([N+](=O)[O-])s1	4%	-2	?	-16%	?	3%[56.1 µM]	4.8*
N#Cc1ccccc1COC(=O)c1ccc2c(c1)OCO2	4%	-2	13%	-10%	37%	-7%	nt
Cc1noc(C)c1S(=O)(=O)N(C)C[C@H]1Oc2c(NC(=O)NC3CCCCC3)cccc2C(=O)N([C@H](C)CO)C[C@@H]1C	6%	-2	-2%	-6%	3%	0%	nt
NS(=O)(=O)c1ccc(N=Nc2c[nH]c(=O)c(O)c2)cc1	-29%	-62*	?	?	?	-6%	?
CCNc1nc(N)c([N+](=O)[O-])c(Nc2cccc(Cl)c2)n1	nt	-2	nt	nt	nt	nt	nt
COc1ccc(C(=O)c2cn(CC(=O)Nc3cc(OC)cc(OC)c3)c3ccc(OC)cc3c2=O)cc1	?	-5	?	-9%	26%	?	?
CC(=O)Oc1cccc(C(=O)O)c1OC(C)=O	nt	nt	nt	nt	-3%	7%[56.1 µM]	nt
O=C1/C(=C\c2ccco2)SC(=S)N1C1CCCCC1	4%	nt	nt	nt	1%	nt	nt
COc1cccc(C2c3c(ncn(-c4ccncc4)c3=N)Oc3ccc4ccccc4c32)c1 (configuration not stated)	nt	nt	nt	nt	nt	3%	nt
COc1ccccc1-c1cc(-n2ccnc2)ncn1	nt	nt	nt	nt	1%	nt	nt
